# Screening data deposited in PubChem BioAssay by National Center for Advancing Translational Sciences (NCATS).
# ALOX12 inhib = qHTS Assay for Inhibitors of 12-hLO (12-human lipoxygenase); purified 12-hLO, xylenol orange hydroperoxide absorbance; AID 1452, 2008; 150,000 tested, 0.12% active; Polyunsaturated fatty acid lipoxygenase ALOX12 (Homo sapiens), P18054; Potency, µM (top dose mostly 57.1 µM), inactives show at the highest dose activity change, negative = inhibition, hits mostly inhibitors; active = well fitted curve in the direction sought with a large enough effect; inconclusive = small, poorly fitted or top-dose-only effect, or another doubt; inactive = no such curve, though single readings can be large; an effect the other way counts as inactive or inconclusive; note: potency is the fitted concentration of half-maximal effect; nearly all actives have a fitted effect of over 55% in size
#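 Xylenol orange chromogenic assay: hydroperoxide from 12hLO oxidises Fe(II), giving red-shifted Fe(III)-XO absorbance. Conditions: 150 nM enzyme, 40 uM arachidonic acid, 25 mM Hepes pH 7.0, 0.01% Triton X-100, 30 min, room temperature.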
# IMPase Li inh = qHTS Assay for Identifying the Cell-Membrane Permeable IMPase Inhibitors: Potentiation with Lithium; AID 1457, 2008; CHO-M1 cells, IP1 TR-FRET (IP-One), carbachol + lithium; 210,000 tested, 0.35% active; Potency, µM (highest dose often 59.4 µM), for the others: at the highest dose activity, negative = IMPase inhibition, usual class: inhibitors; active = well fitted curve in the direction sought with a large enough effect; inconclusive = small, poorly fitted or top-dose-only effect, or another doubt; inactive = no such curve, though single readings can be large; an effect the other way counts as inactive or inconclusive;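 note: IP1 builds up when IMPase is blocked and the TR-FRET signal falls; potency is the fitted concentration of half-maximal effect; plate controls were basal vehicle for no effect and high inhibitor control for full effect; nearly all actives have a fitted effect of over 50% in size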
#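 CHO cells stably expressing M1 receptor (2000/well, cultured 16–30 h) treated 30 min at 37C with compound plus low lithium. Cytosolic IP1 by TR-FRET (665/620 ratio and 620 channel) after 10 min lysis; AC50 by Hill fit.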
# ALDH1A1 block = qHTS Assay for Inhibitors of Aldehyde Dehydrogenase 1 (ALDH1A1); Aldehyde dehydrogenase 1A1 (Homo sapiens), P00352; Potency, µM (titrated, usually from 75.3 µM), for inactives: at the top dose activity, negative = inhibition, hits mostly inhibitors; 220,000 tested, 7.3% active; Purified ALDH1A1, NADH fluorescence, propionaldehyde substrate; AID 1030, 2008;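 note: potency is the fitted concentration of half-maximal effect; plate controls were no enzyme wells and a reference inhibitor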
# Target sequence (P00352 whole entry, looked up): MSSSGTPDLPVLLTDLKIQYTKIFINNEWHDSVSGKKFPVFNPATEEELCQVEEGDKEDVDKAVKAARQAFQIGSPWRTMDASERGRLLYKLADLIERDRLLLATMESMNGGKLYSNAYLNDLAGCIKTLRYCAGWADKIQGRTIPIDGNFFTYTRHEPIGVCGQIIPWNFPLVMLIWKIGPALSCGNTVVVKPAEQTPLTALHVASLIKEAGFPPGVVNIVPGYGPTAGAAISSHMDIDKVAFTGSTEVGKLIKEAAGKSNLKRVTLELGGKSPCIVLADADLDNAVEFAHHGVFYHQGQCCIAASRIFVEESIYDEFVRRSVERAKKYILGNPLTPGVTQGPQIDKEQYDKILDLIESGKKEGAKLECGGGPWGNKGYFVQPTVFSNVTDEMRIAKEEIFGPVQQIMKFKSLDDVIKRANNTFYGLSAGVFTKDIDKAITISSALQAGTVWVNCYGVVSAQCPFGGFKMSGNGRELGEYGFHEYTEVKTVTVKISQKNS
# PNC assembly inh = High Content Assay for Compounds that inhibit the Assembly of the Perinucleolar Compartment; PC3M PTB-GFP, PNC prevalence imaging, 16 h; hits give low values; activity change (PNC), negative = inhibition, % at 10 µM; 140,000 tested, 3.1% active;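 active = readout at or below -70, meaning at least 70% loss of cells showing the perinucleolar compartment, a nuclear body marking cancer cells; inconclusive = readout between -30 and a set limit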;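 note: plate controls were DMSO wells for no effect and camptothecin positive control wells for full effect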
#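 Read-out is percentage of cells bearing a perinucleolar compartment, from automated 20x imaging of fixed, Hoechst-stained PC3M PTB-GFP cells. Cells were seeded 4 h, then exposed 16 h to compound (23 nl of library stock) in duplicate plates.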
# HPGD inh = qHTS Assay for Inhibitors of HPGD (15-Hydroxyprostaglandin Dehydrogenase); 15-hydroxyprostaglandin dehydrogenase [NAD(+)] (Homo sapiens), P15428; purified HPGD, NADH fluorescence kinetic, PGE2 substrate; Potency, µM, without a hit: at the highest dose activity change, negative = inhibition, usual class: inhibitors; 150,000 tested, 4.3% active; note: potency is the fitted concentration of half-maximal effect
# Target sequence (P15428 whole entry, looked up): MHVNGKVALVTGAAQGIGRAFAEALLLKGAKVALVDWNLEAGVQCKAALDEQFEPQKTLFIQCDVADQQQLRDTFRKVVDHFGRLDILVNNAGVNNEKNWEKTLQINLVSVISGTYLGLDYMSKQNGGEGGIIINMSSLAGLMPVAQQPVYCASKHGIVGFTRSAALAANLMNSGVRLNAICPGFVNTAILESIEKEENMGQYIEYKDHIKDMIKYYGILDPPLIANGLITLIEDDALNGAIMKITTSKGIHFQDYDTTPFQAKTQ
#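 20 nM HPGD preincubated 15 min at room temperature with compound in 50 mM Tris-HCl pH 8, 0.01% Tween 20. Started with 1 mM NAD+ and 30 uM prostaglandin E2; NADH fluorescence (360/450 nm) read 5 times over 30-s intervals, last minus first.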
# IMPase inh = qHTS Assay for Identifying the Cell-Membrane Permeable IMPase Inhibitors. Inositol monophosphatase 1 (Rattus norvegicus), P97697. CHO-M1 cells, IP1 accumulation, HTRF TR-FRET ratio. inhibition (IP1 accumulation), % at 46.1 µM. 120,000 tested, under 10 active. AID 901, 2007; active = well fitted curve in the direction sought with a large enough effect in the signal ratio, not every such curve was filed as active; inconclusive = small, poorly fitted or top-dose-only effect, or a change in a side signal; inactive = no such curve, though single readings can be large or run the other way; the % refers to the signal ratio;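 note: cells stimulated with carbachol in lithium chloride buffer; plate controls were DMSO basal wells for no effect and reference inhibitor wells for full effect; higher means more IMPase inhibition seen as more IP1 and lower FRET ratio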
#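 Measured: the HTRF emission ratio (665/620 nm) plus the 620 nm donor channel, each fitted to the Hill equation to give AC50. Cells were CHO-M1 given compounds up to 46 uM and a 30 min carbachol stimulation at 37C.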
# Starred values were filed as active, the others as inactive; u = inconclusive; x = no result given; [ ] = remark or other dose. An excerpt weighted towards active compounds, which were near 11% of everything screened. Unless noted, calls come from the whole dose curve; as a rule, active = well fitted inhibition curve with a large enough effect (not every such curve was filed as active); inconclusive = small, poorly fitted or top-dose-only effect, or another doubt; inactive = no such curve, though single readings can be large or run the other way. Unless noted, % is set by controls: 0 for no effect and ±100 for the full control effect.
SMILES,ALOX12 inhib,IMPase Li inh,ALDH1A1 block,PNC assembly inh,HPGD inh,IMPase inh
O=C1[C@H]2CCn3c(=O)n(-c4ccccc4)c(=O)n3[C@H]2[C@H](O)[C@H]2O[C@@H]12,x,x,15.7%[13.5 µM],x,x,x
COc1ccc(OCCC(=O)Nc2cc(C)on2)cc1,1.3%,4.8%[38.3 µM],22.4µM*,18.3,-4.4%,8.8
CNCCCCCCCCSc1nc(C(C)C)ccc1C(=O)c1cccs1,-7.8%,27.7%,u,x,-0.8%,9.6
COc1ccc(C(=S)N(C)C)cc1OC,-3.0%,-9.1%[38.3 µM],u,u,10µM*,-5.8
CCOC(=O)c1ccc(N2C(=O)CC(NC3CCN(C(=O)c4cccc(Cl)c4)CC3)C2=O)cc1 (stereo unspecified),-0.6%,19.1%[38.3 µM],12.6µM*,6.2,-8.0%,-1.9
O=C(c1ccc(F)cc1)N1CCC(c2ccccc2)C1 (stereo unspecified),x,x,-1.6%,x,x,x
COc1cccc(-n2c(SCC(=O)NCCC3=CCCCC3)nc3n[nH]c(C)c3c2=N)c1,-3.0%,10.4%[38.3 µM],20µM*,51.0,-17.0%,-1.3
CCOC(=O)c1cnc(SCC(=O)Nc2sc(C)c(C)c2C#N)nc1N,-1.6%,-5.2%[38.3 µM],31.6µM*,26.3,-6.4%,0.9
CC(C)[C@H](N)c1nnc(SCC(=O)c2ccc(Cl)cc2)o1,-8.0%,-9.4%[38.3 µM],2.6%,-23.0,-15.1%,-0.1
CCOC(=O)c1c(NC(=S)Nc2ccc(C)cc2)sc2c1CCC2,-1.6%,-0.3%,0.4%,12.4,-7.7%,x
Cc1noc(C)c1C(=O)N1CCC(CO)(Cc2ccccc2)CC1,x,25.1%,3.98µM*,x,x,x
COc1cc(CNc2ccc(N3CCOCC3)cc2)cc(Br)c1OC,x,8.9%,u,x,x,x
CCN1CCN(Cc2nc3c(c(=O)n(C)c(=O)n3C)n2CCCc2ccccc2)CC1,-1.2%,0.6%[38.3 µM],12.6µM*,-14.7,-14.4%,-14.6
COc1ccc2c(c1)O[C@@H](c1cccc(C(F)(F)F)c1)[C@H](OC(=O)Nc1ccc(C)c(Br)c1)C2=O,x,-6.2%,1.8%,x,-2.3%,x
CC(C)C[C@H](NC(=O)[C@H](Cc1ccccc1)NC(=O)CNC(=O)CNC(=O)[C@@H](N)Cc1ccc(O)cc1)C(=O)N[C@@H](CCCN=C(N)N)C(=O)N[C@@H](CCCN=C(N)N)C(=O)N[C@@H](CCC(N)=O)C(=O)N[C@@H](Cc1ccccc1)C(=O)N[C@@H](CCCCN)C(=O)N[C@H](C(=O)N[C@H](C(=O)N[C@H](C(=O)O)[C@@H](C)O)C(C)C)C(C)C,x,15.9%,7.4%,x,x,x
COc1cccc(NC(=O)NC(C)C2CC3CCC2C3)c1 (stereo unspecified),x,23.1%,5.01µM*,x,x,x
Cn1nc(-c2ccccc2)c(N2CCCCC2)cc1=O,x,2.6%,28.2µM*,x,x,x
COc1cc2[nH]c(=S)n(Cc3ccccc3)c(=O)c2cc1OC,x,8.3%,4.47µM*,x,x,x
O=C1Cc2ccccc2N1c1ccccc1,0.4%,-3.7%[38.3 µM],-14.5%,-1.9,35.5µM*,5.1
CCOC(=O)C1CCCN(S(=O)(=O)c2ccc(Br)c(OC)c2)C1 (stereo unspecified),-3.5%,44.0%[38.3 µM],11.2µM*,u,-6.8%,6.3
Clc1ccc(OCCCNCc2ccccc2)c(Br)c1,-4.7%,29.4%[38.3 µM],-8.6%,-89.3*,-9.7%,0.2
COc1ccc2nc(SCC(=O)Nc3ccc(S(=O)(=O)N4CCCC4)cc3)c(C#N)cc2c1,-7.0%,12.5%[38.3 µM],u,15.6,-12.6%,-10.3
CCOC(=O)C1=C2NC(=O)c3ccccc3N2C(=O)C1,x,-1.2%,25.1µM*,x,x,x
Cc1nc2oc(C(=O)c3ccccc3)c(N)c2c2c1COC(C)(C)C2,5.0%,-6.4%,14.1µM*,-13.6,-12.0%,-1.6
CCC(C)Oc1cccc(OCCCCN2C(=O)NC(C)(C)C2=O)c1 (stereo unspecified),2.0%,-0.4%[38.3 µM],-11.6%,-95.9*,-8.3%,-7.6
SMILES,ALOX12 inhib,IMPase Li inh,ALDH1A1 block,PNC assembly inh,HPGD inh,IMPase inh
O=C(c1ccco1)N1CCN(C(c2ccc(Cl)cc2)c2nnnn2CC2CCCO2)CC1 (stereo unspecified),-7.9%,27.0%[38.3 µM],u,5.5,-6.6%,-10.8
COc1ccc(-c2cc(C(F)(F)F)nc(SCCC(=O)Nc3cccc(O)c3)n2)cc1,x,x,x,x,x,-4.3
CCN(CC)c1cccc(O)c1,-1.4%,-5.1%,u,x,0.6%,x
COCCn1c(SCC(=O)c2c(-c3ccccc3)n(C)c3ccccc23)nnc1-c1ccncc1,-0.1%,5.9%,20µM*,-2.5,-8.8%,9.6
O=C1CN(C(=O)Cn2ncc(Cl)c(Cl)c2=O)c2ccccc2N1,x,-0.3%,3.16µM*,x,x,x
O=C(CSC1=NCCS1)NC(NC(=O)CSC1=NCCS1)c1ccccc1,x,3.9%,5.4%,x,x,x
O=C(CN1C(=O)C2CC=CCC2C1=O)N1CCN(c2ccc([N+](=O)[O-])cc2)CC1 (stereo unspecified),x,x,25.1µM*,x,x,x
O=C(CC1SC(N2CCCCC2)=NC1=O)Nc1cccc(C(=O)O)c1 (stereo unspecified),-2.2%,5.4%[38.3 µM],4.5%,24.3,-0.1%,-0.2
Cc1cc2nc(Sc3c([N+](=O)[O-])nc(C)n3Cc3ccccc3)[nH]c2cc1C,-5.0%,7.6%,1.12µM*,u,-22.2%,-4.0
Cc1sc2nc(CN3CCOCC3)nc(NS(=O)(=O)c3ccccc3)c2c1C,7.1%,-0.6%[38.3 µM],u,20.3,-12.3%,-5.7
O=S(=O)(c1cccc(-c2nnc(-c3ccc(Br)cc3)o2)c1)N1CCCCCC1,-0.6%,6.0%[38.3 µM],0.2%,-13.4,-22.2%,12.0
O=C(/C=C/c1cccc(Br)c1)NCC1CCCCC1,-2.0%,28.3%,11.2µM*,-13.2,-22.3%,8.9
COC(=O)NC(c1ccc2c(c1)OCO2)C(C(=O)OC)C(=O)OC (stereo unspecified),3.9%,-4.9%,-4.1%,x,-0.4%,x
O=C(c1ccccc1)N1CCN(C2c3cccc4cccc(c34)C2NS(=O)(=O)c2ccccc2)CC1 (stereo unspecified),-9.3%,3.9%[38.3 µM],11.2µM*,-19.3,-10.9%,4.9
S[C@@H]1CCCN(Cc2ccccc2)C1,0.7%[11.4 µM],-2.5%,-8.2%[13.5 µM],x,-0.7%,x
